# According to the supplement of paper PMC4840960:
# Test system: E18 rat cortical neuron-glia co-culture
# Assay: myelination (MBP fiber length per Olig2+ nucleus), % of 1 µM DAPT response (DMSO = 0) (% of DAPT); higher = more myelination, active = 50 or more
# Conditions: 1 µM; treatment time: 8 days (DIV5-DIV13)
# Summary of the method: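 The myelination value was the continuous straight MBP fiber length per Olig2+ nucleus, scaled between 0.1 % DMSO (0) and a 1 µM positive control (100). It was measured in primary E18 rat cortical co-cultures treated with library compounds at 1 or 5 µM in myelination medium from DIV5 through DIV13. Cells were fixed in 4 % paraformaldehyde and stained for MBP, Olig2 and DAPI, and four 10X fields per well were imaged in duplicate wells.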
row,Compound,myelination
1,Cc1nccn1CC1CCc2c(c3ccccc3n2C)C1=O (centres undefined) [Ondansetron],-25.6 (inactive)
2,Cc1ncc([N+](=O)[O-])n1CC(C)O (centres undefined) [Secnidazole],-31.6 (inactive)
3,O=C(c1ccc(F)cc1)C1CCN(CCn2c(=S)[nH]c3ccccc3c2=O)CC1 [Altanserin],0.872 (inactive)
4,Cc1onc(-c2ccccc2)c1-c1ccc(S(N)(=O)=O)cc1 [Valdecoxib],-12.1 (inactive)
5,NC(=O)OCC(COC(N)=O)c1ccccc1 [Felbamate],-15.5 (inactive)
6,Brc1c(NC2=NCCN2)ccc2nccnc12 [Brimonidine],-13.9 (inactive)
7,Cc1ncc([N+](=O)[O-])n1CCO [Metronidazole],-7.63 (inactive)
8,CN1CCN(C2=Nc3ccccc3Oc3ccc(Cl)cc32)CC1 [Loxapine],-14.9 (inactive)
9,CC(C)(C#N)c1cc(Cn2cncn2)cc(C(C)(C)C#N)c1 [Anastrozole],-5.96 (inactive)
10,CN(C)C(=O)C(CCN1CCC(O)(c2ccc(Cl)cc2)CC1)(c1ccccc1)c1ccccc1 [Loperamide],-10.1 (inactive)
11,CC1(C)O[C@@H]2C[C@H]3[C@@H]4C[C@H](F)C5=CC(=O)C=C[C@]5(C)[C@@]4(F)[C@@H](O)C[C@]3(C)[C@]2(C(=O)CO)O1 [Fluocinolone Acetonide],22.3 (inactive)
12,COc1cc(C(=O)NS(=O)(=O)c2ccccc2C)ccc1Cc1cn(C)c2ccc(NC(=O)OC3CCCC3)cc12 [Zafirlukast],-12.3 (inactive)
13,CNC[C@H](O)c1ccc(O)c(O)c1 [Epinephrine],2.28 (inactive)
14,NS(=O)(=O)c1cc2c(cc1Cl)NCNS2(=O)=O [Hydrochlorothiazide],-8.91 (inactive)
15,Cc1occc(=O)c1O [Maltol],-10.1 (inactive)
16,CCCC1O[C@@H]2C[C@H]3[C@@H]4CCC5=CC(=O)C=C[C@]5(C)[C@H]4[C@@H](O)C[C@]3(C)[C@]2(C(=O)CO)O1 (some centres undefined) [Budesonide],3.65 (inactive)
17,CC(C(=O)O)c1ccc(-c2ccccc2)c(F)c1 (centres undefined) [Flurbiprofen],-16.8 (inactive)

row,Compound,myelination
1,CN1CCN(C2=Nc3cc(F)ccc3Cc3ccccc32)CC1 [Fluperlapine],6.96 (inactive)
2,CCCCC(=O)O[C@H]1CC[C@H]2[C@@H]3CCc4cc(O)ccc4[C@H]3CC[C@]12C [Estradiol valerate],1.8 (inactive)
3,CC1(C)S[C@@H]2[C@H](NC(=O)[C@H](N)c3ccccc3)C(=O)N2[C@H]1C(=O)O [Ampicillin],-16.3 (inactive)
4,CNC(=C[N+](=O)[O-])NCCSCc1csc(CN(C)C)n1 [Nizatidine],-8.02 (inactive)
5,Cc1ccc(C)c(OCCCC(C)(C)C(=O)O)c1 [Gemfibrozil],-13.7 (inactive)
6,Nc1ccc2cn[nH]c2c1 [6-Aminoindazole],-12.7 (inactive)
7,COC(=O)C1=C(C)NC(C)=C(C(=O)OC)C1c1ccccc1[N+](=O)[O-] [Nifedipine],-18.3 (inactive)
8,CCC(=O)NS(=O)(=O)c1ccc(-c2c(-c3ccccc3)noc2C)cc1 [Parecoxib],-22.9 (inactive)
9,CCOC(=O)C1=C(C)NC(C)=C(C(=O)OC)C1c1cccc(Cl)c1Cl (centres undefined) [Felodipine],20.4 (inactive)
10,CN1[C@@H]2CC[C@H]1C[C@@H](OC(=O)c1c[nH]c3ccccc13)C2 [Tropisetron],-47.4 (inactive)
11,CN1CCC(=C2c3ccccc3CC(=O)c3sccc32)CC1 [Ketotifen],-0.199 (inactive)
12,CN1CCN2c3ncccc3Cc3ccccc3C2C1 (centres undefined) [Mirtazapine],-13.9 (inactive)
13,NS(=O)(=O)c1cc(C2(O)NC(=O)c3ccccc32)ccc1Cl (centres undefined) [Chlorthalidone],18.9 (inactive)
14,COc1ccc([C@@H]2Sc3ccccc3N(CCN(C)C)C(=O)[C@@H]2OC(C)=O)cc1 [Diltiazem],-10.1 (inactive)
15,CC[N+](C)(CC)CCOC(=O)C(O)(c1ccccc1)C1CCCCC1 (centres undefined) [Oxyphenonium],-8.21 (inactive)
16,C[C@H]1C[C@@H]2[C@H]([C@@H](O)C[C@@]3(C)[C@H]2CC[C@]3(O)C(=O)CO)[C@@]2(C)C=CC(=O)C=C12 [Methylprednisolone],-0.665 (inactive)
17,COc1ccc2cc([C@H](C)C(=O)O)ccc2c1 [Naproxen],-5.15 (inactive)
